We go through 14 compounds from PubChem BioAssay (Tox21).

Test [1] is described as follows: qHTS assay for small molecule agonists of the p53 signaling pathway (AID 651631; calls by dose curve; also: nearly all actives have a fitted effect of over 15% in size; also: potency is read from the fitted curve at half-maximal effect). The procedure, abridged: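 We treat p53RE-bla HCT-116 cells with compounds for 16 h at 37 °C, add LiveBLAzer B/G FRET substrate for 2 h at room temperature, and measure fluorescence intensity.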
For orientation: Quantitative high-throughput screening tests each substance at several concentrations.

Test [2] can be described thus: qHTS assay for small molecules that induce genotoxicity in human embryonic kidney cells expressing luciferase-tagged ATAD5 (AID 651632). Also: nearly all actives have a fitted effect of over 15% in size. The gist of the method:
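Reporter cells (HEK293T) express luciferase-tagged ATAD5, a protein that accumulates after DNA damage. Treat 16 hr at 37C/5% CO2, add Amplite, wait 30 min at RT, and read luminescence.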

Test [3] in a line: qHTS assay for small molecules that induce genotoxicity in human embryonic kidney cells expressing luciferase-tagged ATAD5 - cell viability (AID 651634; calls by dose curve; also: nearly all actives have a fitted effect of over 25% in size; also: potency is read from the fitted curve at half-maximal effect). The procedure, abridged: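 Seeding of 2,000 HEK293T ATAD5-luciferase cells per well preceded pin-tool compound transfer. Plates sat 15.5 hr at 37C under 5% CO2, then fluorescence was read after 30 min with CellTiter-Fluor.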

Test [4] in a line: qHTS assay to test for compound auto fluorescence at 590 nm (red) in HepG2 cells (AID 720674). The procedure, abridged:
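Compound auto-fluorescence is scored relative to Rose Bengal sodium, measured at 540/590 nm in live HepG2 cultures after 1 hr compound contact (37 C, 5% CO2).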

Test [5] can be described thus: qHTS assay to test for compound auto fluorescence at 535 nm (green) in HepG2 cells (AID 720675).
The nature of test [6]: qHTS assay to test for compound auto fluorescence at 460 nm (blue) in HEK293 cells (AID 720678). The gist of the method: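 Measured: blue fluorescence (Ex 405/Em 460 nm) of compound-treated HEK293 cells, incubated overnight at 37C with 5% CO2 and scaled to triamterene equivalents.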
Test [7] in a line: qHTS assay to test for compound auto fluorescence at 590 nm (red) in HEK293 cells (AID 720679). The procedure, abridged: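 Using HEK293 cells at 2,000 per well, the screen added 23 nL of each compound after cell attachment and incubated overnight (37C, 5% CO2). The plate reader then captured red-label fluorescence, Ex/Em 540/590nm.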
The nature of test [8]: qHTS assay to test for compound auto fluorescence at 535 nm (green) in HEK293 cells (AID 720680).
Test [9] is described as follows: qHTS assay to test for compound auto fluorescence at 460 nm (blue) in HEK293 cell free culture (AID 720681). The gist of the method:
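Test compounds were pinned into cell-free culture medium (DMEM with 10% FBS) and fluorescence was read directly at Ex/Em 405/460 nm. Signals were expressed as fluorescence equivalents of triamterene, with DMSO vehicle as control.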

The nature of test [10]: qHTS assay to test for compound auto fluorescence at 535 nm (green) in HEK293 cell free culture (AID 720682). The procedure, abridged: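 Green-channel intensity (Ex/Em 485/535 nm) was recorded from compound-treated wells containing only DMEM with 10% FBS. Fluorescein provided the equivalency standard.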
A short description of test [11]: qHTS assay to test for compound auto fluorescence at 590 nm (red) in HepG2 cell free culture (AID 720684). The gist of the method: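 Red fluorescence (540 nm excitation, 590 nm emission) was measured after compound transfer into cell-free MEM supplemented with 10% FBS. Values are equivalencies against Rose Bengal sodium.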
Test [12] is described as follows: qHTS assay to test for compound auto fluorescence at 460 nm (blue) in HepG2 cell free culture (AID 720685). The procedure, abridged:
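Compound (23 nL) or DMSO pinned into cell-free MEM with 10% FBS; blue fluorescence read at 405/460 nm excitation/emission, expressed as auto-fluorescence equivalency to triamterene.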

Test [13] can be described thus: qHTS assay to test for compound auto fluorescence at 535 nm (green) in HepG2 cell free culture (AID 720686).
Test [14] is described as follows: qHTS assay to test for compound auto fluorescence at 460 nm (blue) in HepG2 cells (AID 720687). The gist of the method: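 Cells (2,000/well in MEM with 10% FBS) attached overnight at 37 C, then were exposed to compound or DMSO for 1 hr at 37 C, 5% CO2. Fluorescence read at Ex/Em 405/460 nm, expressed as triamterene-equivalent signal.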
The target in test [15] is Glucocorticoid receptor (Homo sapiens) (UniProt P04150). The experiment in a line: qHTS assay to identify small molecule agonists of the glucocorticoid receptor (GR) signaling pathway (AID 720691; active = well fitted activation curve with a large enough effect in the signal ratio in the repeat runs, not every such curve was filed as active; the % refers to the signal ratio). The gist of the method: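 Reporter read-out: fluorescence intensity following 2 h room-temperature LiveBLAzer B/G FRET substrate loading. Prior step: GR-bla HeLa cells held 4 h, then treated 18 h at 37 C.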

Test [16] in a line: qHTS assay for small molecule disruptors of the mitochondrial membrane potential - cell viability (AID 720634; calls by dose curve;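 also: human HepG2 liver cancer cells; series mostly up to about 83 µM; nearly all actives have a fitted effect of over 20% in size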). The gist of the method:
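Measuring cytotoxicity alongside mitochondrial potential, the screen quantified ATP by luminescence in HepG2 cells after 1 hr compound incubation and a 30 min room-temperature CellTiter-Glo step.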

The nature of test [17]: qHTS assay for small molecule disruptors of the mitochondrial membrane potential (AID 720635). Also: potency is read from the fitted curve at half-maximal effect. The procedure, abridged:
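HepG2 cells (2,000/well) attached overnight at 37C, then took compound for 1 hr at 37C, 5% CO2. Mito-MPS dye was added for 30 min; fluorescence was read at 490/535 nm (monomers) and 540/590 nm (aggregates).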

The nature of test [18]: qHTS assay to test for compound auto fluorescence at 590 nm (red) in HEK293 cell free culture (AID 720683). The gist of the method: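 Tox21 10K library compounds were pinned into cell-free DMEM with 10% FBS and fluorescence was read at excitation 540 nm. Activity is expressed as Rose Bengal sodium equivalency.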
Test [19] is described as follows: qHTS assay for small molecule agonists of the p53 signaling pathway - cell viability (AID 651633; calls by dose curve;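 also: p53RE-bla HCT reporter cells with a stable beta-lactamase p53 reporter; series mostly up to about 83 µM; nearly all actives have a fitted effect of over 30% in size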). The gist of the method: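 p53RE-bla cells, seeded at 4,000 per well and rested 5 h at 37 C/5% CO2, received compounds in DMSO for 16 h at 37 C. CellTiter-Glo was then added, and luminescence was read after 30 min at room temperature to gauge cytotoxicity.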
Test [20] addresses Glucocorticoid receptor (Homo sapiens) (UniProt P04150). Description: qHTS assay to identify small molecule antagonists of the glucocorticoid receptor (GR) signaling pathway (AID 720692; active = well fitted inhibition curve with a large enough effect in the signal ratio in the repeat runs, not every such curve was filed as active; the % refers to the signal ratio; also: potency is read from the fitted curve at half-maximal effect). The procedure, abridged: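 Dexamethasone (5 nM final) stimulated a stably integrated GRE-beta-lactamase reporter in HeLa cells during 18 h co-incubation with compounds; signal was quantified as fluorescence intensity of B/G FRET substrate after 2 h.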

“And” between values parts separate entries of the source, which are not always exact repeats. Equal values may be shown once. Unmarked numbers belong to inactive results. Records with an inconclusive call do not appear. The source made the active and inactive calls. Unless noted, calls follow the shape of the dose curve; as a rule, active = well fitted curve in the direction sought with a large enough effect in the repeat runs; inconclusive = weak or mixed curves; inactive = no such curve, though single readings can be large; an effect the other way counts as inactive or inconclusive.

Glucocorticoid receptor (Homo sapiens), sequence (P04150 whole entry, looked up): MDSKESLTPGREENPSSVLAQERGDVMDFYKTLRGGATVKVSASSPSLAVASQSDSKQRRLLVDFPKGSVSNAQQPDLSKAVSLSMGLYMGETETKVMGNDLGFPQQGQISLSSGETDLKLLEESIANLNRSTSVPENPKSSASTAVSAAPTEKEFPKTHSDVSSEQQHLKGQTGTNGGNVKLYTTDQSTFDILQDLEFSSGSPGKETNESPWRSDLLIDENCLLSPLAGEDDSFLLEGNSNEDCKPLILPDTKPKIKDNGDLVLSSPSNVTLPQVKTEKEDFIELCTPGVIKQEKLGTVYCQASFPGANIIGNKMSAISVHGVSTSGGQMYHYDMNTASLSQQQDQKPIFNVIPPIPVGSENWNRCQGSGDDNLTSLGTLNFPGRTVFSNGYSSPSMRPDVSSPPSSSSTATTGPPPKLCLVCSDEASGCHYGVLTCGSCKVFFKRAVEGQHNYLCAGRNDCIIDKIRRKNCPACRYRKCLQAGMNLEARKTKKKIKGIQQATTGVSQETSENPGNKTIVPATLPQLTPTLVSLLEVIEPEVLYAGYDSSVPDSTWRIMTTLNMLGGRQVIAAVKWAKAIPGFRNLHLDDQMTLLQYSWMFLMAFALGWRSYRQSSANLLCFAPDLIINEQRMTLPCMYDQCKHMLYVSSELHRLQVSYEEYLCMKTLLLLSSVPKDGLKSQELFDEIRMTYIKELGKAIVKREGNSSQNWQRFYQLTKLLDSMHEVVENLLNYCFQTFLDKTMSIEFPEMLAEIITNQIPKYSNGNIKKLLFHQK

On to `CCSCc1ccccc1OC(=O)NC`, for which the Potency entry in test [1], in test [2], in test [3] and in test [15] was “inactive” in each case. Further, the compound was called inactive in test [4], in [5], in test [6], in [7], in [8] and in test [9]. In addition, the call in [10], in test [11], in test [12], in test [13] and in test [14] was inactive.
For the compound `N#CC(C#N)=Cc1ccc(O)c(O)c1`, the Potency entry in test [1], in test [2], in [3] and in [16] was “inactive” in each case. In addition, the Potency in test [17] is 11.9 µM (active). The compound was classed as inactive in test [4], in [5], in test [6], in test [7], in test [8] and in test [9]. For the same compound, the compound was classed as inactive in test [10], in [18], in test [11], in [12], in test [13] and in test [14].
For `C#C[C@]1(O)CC[C@H]2[C@@H]3CCC4=CC(=O)CCC4=C3C=C[C@@]21CC`, the Potency entry in [1], in test [19] and in [3] was “inactive” in each case. Also, the compound was classed as inactive in test [4], in test [6], in [7], in [8], in test [9] and in [10]. Also, the call in test [18], in test [11], in test [12], in test [13] and in test [14] was inactive. The Potency in [20] was 379 nM (active).
As for `NC(=S)c1c(Cl)cccc1Cl`, the Potency entry in test [1], in test [19], in test [16], in test [17], in [15] and in [20] was “inactive” throughout. Also, the call in test [4], in [5], in test [6], in [7], in test [8] and in test [9] was inactive. The outcome in [10], in test [11], in test [12], in [13] and in [14] was inactive.
As for `CCCCCCCCn1sccc1=O`, the Potency was 12.2 µM (active) and 25.5 µM (active) in test [1]; 54.6 µM (active) in test [3]; 30.7 µM (active) and 64.1 µM (active) in [17]; 49.1 µM (active) and 36.3 µM (active) in test [20]. Also, the Potency result in [2], in test [16] and in [15] was “inactive” each time. Moreover, the call in [4], in test [5], in test [6], in [7], in test [8] and in test [9] was inactive. The compound was called inactive in test [10], in test [18], in [11], in test [12], in test [13] and in [14].
`C=CC(=O)NC(C)(C)CC(C)=O`: the Potency entry in test [1], in test [2], in test [3] and in test [15] was “inactive” in each case. The compound was classed as inactive in [4], in [5], in test [6], in test [7], in test [8] and in [9]. Besides, the compound was classed as inactive in test [10], in test [18], in [11], in test [12], in test [13] and in test [14].
Take `CN(C1CCCCC1)C1CCCCC1`: the Potency entry in [2], in test [19], in [3], in [16], in [17] and in [15] was “inactive” throughout. The Potency entry in [20] was “inactive”. In addition, the compound was called inactive in test [4], in [5], in [6], in test [7], in test [8] and in test [9]. Further, the result in test [10], in test [18], in test [11], in test [12], in [13] and in test [14] was inactive.
Turning to `CCC1(C2=NCCN2)Cc2ccccc2O1` (stereo not given), the Potency result in test [2], in [19], in test [3] and in [17] was “inactive” throughout. In addition, the outcome in test [4], in test [6], in [7], in [8], in test [9] and in test [10] was inactive. The result in test [18], in [11], in test [12], in [13] and in [14] was inactive.
As to `C[N+]1(CCC(C(N)=O)(c2ccccc2)c2ccccc2)CCCCC1`, the Potency entry in test [2], in test [19], in test [3], in test [16], in test [17] and in test [15] was “inactive” each time. In addition, the Potency result in [20] is “inactive”. In addition, the result in test [4], in test [5], in test [6], in test [7], in test [8] and in test [9] was inactive. Further, the compound was called inactive in test [10], in test [18], in [11], in [12], in [13] and in [14].
Take `NP(N)(=O)NC(=O)c1ccc(F)cc1`: the Potency result in test [2], in test [19], in test [3], in test [16] and in test [20] was “inactive” throughout. Moreover, the call in test [4], in test [5], in test [6], in [7], in test [8] and in test [9] was inactive. Moreover, the compound was called inactive in test [10], in test [18], in [11], in test [12], in test [13] and in test [14].
For `NNCCO`, the Potency entry in [2], in test [19] and in [3] was “inactive” each time. For the same compound, the outcome in test [4], in test [6], in test [7], in test [8], in test [9] and in [10] was inactive. The compound was classed as inactive in test [11], in [12], in test [13] and in [14].
For `CC(C)[C@@H](C(=O)O[C@@H](C#N)c1cccc(Oc2ccccc2)c1)c1ccc(Cl)cc1`, the Potency entry in [2], in test [19] and in test [3] was “inactive” throughout. Besides, the Potency in test [17] was 12.4 µM (active) and 30.6 µM (active). The outcome in test [4], in [5], in test [6], in test [7], in test [8] and in test [9] was inactive. For the same compound, the outcome in [10], in [18], in test [11], in test [12], in test [13] and in test [14] was inactive.
As for `CCOP(=O)(SC(C)CC)N1CCSC1=O` (stereo not given), the Potency entry in [2], in [19], in test [3], in [16] and in test [17] was “inactive” each time. For the same compound, the outcome in test [4], in [5], in test [6], in test [7], in test [8] and in test [9] was inactive. Besides, the call in [10], in test [18], in [11], in test [12], in test [13] and in [14] was inactive.
Turning to `CCCN(CCOc1c(Cl)cc(Cl)cc1Cl)C(=O)n1ccnc1`, the Potency entry in [2], in [19], in [3] and in [15] was “inactive” in each case. The compound was classed as inactive in test [4], in [5], in test [6], in test [7], in test [8] and in test [9]. Also, the outcome in test [10], in test [11], in test [12], in test [13] and in [14] was inactive.
